Compound activity: PubChem BioAssay, National Center for Advancing Translational Sciences (NCATS)
Many of the other results were omitted from the sample, so hits are more common in it than they were.
ClpP mod = qHTS Assay for Activators of ClpP | Potency, µM (doses to about 57.5 µM) | purified B. subtilis ClpP, FRET peptide cleavage, 20 min | 340,000 compounds, 1.9% hits; active = well fitted falling curve with a large enough effect; inconclusive = small, poorly fitted or top-dose-only effect; inactive = no such curve, though single readings can be large or run the other way; also: the source files actives as falling curves though it sought activators and does not explain the sign; nearly all actives have a fitted effect of over 65% in size
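FRET quenching reversal measured ClpP activation: 10 microg/mL B. subtilis ClpP at pH 8 with the FRET-FV decapeptide, read at 430 nm after 320 nm excitation. The 20-min minus 0-min signal was scaled between DMSO/no-enzyme wells and ADEP (5.8 microM final).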
Menin MLL FP TR = menin-MLL binding inhibition, Texas Red mutant peptide; O00255; Menin + Texas Red MLL mutant peptide, fluorescence polarization; Potency, µM (doses to about 61.6 µM), usual class: inhibitors; 270,000 compounds, 0.23% hits; AID 1768; active = well fitted inhibition curve with a large enough effect in the polarisation, with a control signal flat, not every such curve was filed as active; inconclusive = small, poorly fitted or top-dose-only effect, or effect the other way, or a change in a side signal; inactive = no such curve, though single readings can be large or run the other way; the % refers to the polarisation
Target sequence (O00255 whole entry, looked up): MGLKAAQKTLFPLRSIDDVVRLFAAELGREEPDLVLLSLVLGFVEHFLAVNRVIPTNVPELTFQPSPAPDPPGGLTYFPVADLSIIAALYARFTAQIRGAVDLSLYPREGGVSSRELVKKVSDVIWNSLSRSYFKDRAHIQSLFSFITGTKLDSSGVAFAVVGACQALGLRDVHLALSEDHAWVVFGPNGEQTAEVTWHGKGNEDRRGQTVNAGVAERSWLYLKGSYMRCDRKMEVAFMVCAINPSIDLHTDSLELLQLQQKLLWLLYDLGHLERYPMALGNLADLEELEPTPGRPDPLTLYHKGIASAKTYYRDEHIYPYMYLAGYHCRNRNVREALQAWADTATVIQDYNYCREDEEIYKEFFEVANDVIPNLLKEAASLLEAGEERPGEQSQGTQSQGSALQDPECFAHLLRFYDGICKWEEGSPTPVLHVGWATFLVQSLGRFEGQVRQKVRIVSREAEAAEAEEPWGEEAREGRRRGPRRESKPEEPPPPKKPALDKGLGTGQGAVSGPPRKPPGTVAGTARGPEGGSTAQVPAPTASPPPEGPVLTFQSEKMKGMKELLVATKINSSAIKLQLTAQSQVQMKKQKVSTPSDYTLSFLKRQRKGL
Menin MLL FP FL = menin-MLL binding inhibition, fluorescein peptide; Fluorescence polarization, fluorescein-MLL peptide displacement from menin; FP activity change, % at 61.4 µM; 290,000 tested, under 10 active; AID 1766; active = well fitted curve in the direction sought with a large enough effect in the polarisation, not every such curve was filed as active; inconclusive = small, poorly fitted or top-dose-only effect, or effect the other way, or a change in a side signal; inactive = no such curve, though single readings can be large or run the other way; the % refers to the polarisation
p53 reactivator = mutant p53 re-activation in reporter cells; 320,000 compounds, 0.063% hits; Potency, µM (top dose mostly 92.2 µM), actives largely listed as activators; AID 504706; H1299 p53-A138V BP100-luciferase reporter, luminescence, 24 h; active = well fitted activation curve with a large enough effect; inconclusive = small, poorly fitted or top-dose-only effect; inactive = no such curve, though single readings can be large or run the other way; also: nearly all actives have a fitted effect of over 45% in size
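p53-null H1299 cells stably carrying temperature-sensitive p53-A138V and a BP100-luciferase reporter were pinned with compounds (4-point, 1:5 series) and held 24 hrs at 37 deg C. Luminescence was read 10 min after detection reagent.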
CXXC DNA block = inhibitors of human MLL CXXC domain-DNA interaction; MLL-CXXC / FITC-HOXA9 DNA fluorescence polarization; Q03164; Potency, µM (top dose mostly 115 µM), hits mostly inhibitors; 290,000 compounds, 0.037% hits; AID 2662; active = well fitted inhibition curve with a large enough effect in the polarisation, with a control signal flat, not every such curve was filed as active; inconclusive = small, poorly fitted or top-dose-only effect, or effect the other way, or a change in a side signal; inactive = no such curve, though single readings can be large or run the other way; the % refers to the polarisation
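Fluorescence polarization: 7 uM MLL-CXXC (stock) preincubated 5 min with compounds, then 50 nM fluorescein-HOX-A9 DNA (stock) added; 30 min ambient. Buffer 50 mM Tris-HCl pH 7.5, 50 mM NaCl, 1 mM DTT, 0.05% BSA.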
A number is an active result; - = inactive; ? = inconclusive; . = no result given; [ ] = dose if it differs, or a comment.

SMILES | ClpP mod | Menin MLL FP TR | Menin MLL FP FL | p53 reactivator | CXXC DNA block
CC(=O)c1ccc2c(c1)Nc1ccccc1S2 | 32µM | - | - | - | -
O=C(CNC(=O)C1CCCCC1)OCC(=O)c1ccccc1 | - | . | . | . | .
CCOC(=O)c1cc(OC(=O)c2ccc(OC)c(OC)c2)n(-c2ccccc2)n1 | - | . | . | . | .
CCOc1ccc(/C=C/c2cc[n+](C)c3ccccc23)cc1OCC | - | . | . | . | .
C=CCc1cccc2cc(C(=O)NC)c(=O)oc12 | 22µM | - | - | - | -
CN(C(=O)CSc1nc2ccc(NC(=O)c3ccco3)cc2s1)c1ccccc1 | - | . | . | . | .
CSc1nnc(C)c(=O)n1COC(=O)COc1ccccc1C | 28µM | - | - | - | -
[S-]C(=Nc1ccc(Cl)cc1)N[n+]1ccccc1 | 28.2µM | - | - | - | -
Cc1ccc2oc(-c3cccc(NC(=O)c4cccc5c(Cl)cccc45)c3)nc2c1 | - | . | . | . | .
COc1ccc2nccc(/C=C/c3ccc(N(C)C)cc3)c2c1 | - | . | . | . | .
CSCC[C@H](NC(=O)[C@H](Cc1ccc(OS(=O)(=O)O)cc1)NC(=O)[C@@H](N)CC(=O)O)C(=O)NCC(=O)N[C@@H](Cc1c[nH]c2ccccc12)C(=O)N[C@@H](CCSC)C(=O)N[C@@H](CC(=O)O)C(=O)N[C@@H](Cc1ccccc1)C(N)=O | . | - | - | . | .
COc1ccc2nc(SCC(=O)c3c(C)[nH]c4ccccc34)nc(C)c2c1 | - | . | . | . | .
COC(=O)c1ccc(NC(=O)c2ccc3c(c2)C(=O)N(C)C3=O)cc1 | 11µM | - | - | . | -
Cc1ccccc1-c1nnc(CN2CCN(c3cccc(C)c3C)CC2)o1 | - | . | . | . | .
CCN(C(=O)c1ccc2c(c1)N(Cc1cccc(Cl)c1)C(=O)c1ccccc1S2=O)c1ccccc1 (stereo not given) | - | . | . | . | .
CCCCc1cc2c(cn1)C(=O)C(C)(OC(C)=O)C(=O)C2 (stereo not given) | . | -[11.7 µM] | -[11.7 µM] | . | .
CC(=O)N1CCCc2ccc(NC(=O)c3ccc(C(F)(F)F)cc3)cc21 | - | . | . | . | .
CCOc1ccc(Cn2c(-c3ccc(OCC)c(OC)c3)nc3ccccc32)cc1OC | - | . | . | . | .
N#Cc1c2c(c(Cl)n3c1nc1ccccc13)CCCC2 | - | . | . | . | .
CC1(C)C(=O)OC(c2cccn2-c2ccc([N+](=O)[O-])cc2)C2(CCCCC2)C1=O (stereo not given) | - | - | - | - | -
COc1nc(C)ccc1-c1noc(-c2cccs2)n1 | . | . | - | ? | -
COC(=O)C1=C(C)NC(C)=C(C(=O)OC)C1C(=O)OCCN1C(=O)c2ccccc2C1=O | 7.1µM | - | - | - | -
O=S(=O)(NCCNCC=Cc1ccc(Br)cc1)c1cccc2cnccc12 | - | . | . | . | .
CC1(C)OB(c2cnc(C#N)nc2)OC1(C)C | - | . | . | . | .
CCS(=O)(=O)Nc1ccc(-c2ccc(NS(=O)(=O)CC)c(OC)c2)cc1OC | 11µM | - | - | - | -
SMILES | ClpP mod | Menin MLL FP TR | Menin MLL FP FL | p53 reactivator | CXXC DNA block
CCOC(=O)CNc1c(-c2ccc(O)cc2)nc2ccccn12 | 32µM | - | - | ? | -
COc1ccc(/C(C)=N/NC(=O)c2ccc(CSc3cccc4cccnc34)cc2)cc1OC | 22µM | - | - | - | -
COc1cc(Nc2nc(SCc3ccccc3Cl)nc3ccccc23)cc(OC)c1 | 28.2µM | . | . | . | .
O=C1c2ccc3c4c(ccc(c24)C(=O)N1NC(=O)C(F)(F)F)CC3 | 35µM | - | - | - | -
COc1ccc(C)cc1NC(=O)CCC(=O)Nc1ccc2nc(N3CCN(C)CC3)cc(C)c2c1 | 28µM | - | - | ? | -
CC(=O)N1CC=C2C(C#N)=C(N)C(C#N)(C#N)C(CCc3ccccc3)C2C1 (stereo not given) | - | - | - | - | -
O=C(NN1CCOCC1)c1cc(-c2cccs2)nc2ccccc12 | 10µM | - | - | - | -
O=C(COc1ccccc1C(=O)Nc1cccc([N+](=O)[O-])c1)Nc1ccc(Br)cc1 | - | . | . | . | .
COc1cc(O)ccc1-c1nc2cc(C)ccn2c1Nc1ccccc1C | - | . | . | . | .
Cc1cc(C)c(N(Cc2ccccc2)S(=O)(=O)c2ccc(OCCNC(=O)c3cc4ccccc4o3)cc2)c(C(=O)NO)c1 | . | - | - | . | .
COC(=O)c1sc(-c2ccccc2)cc1NC(=O)Nc1ccc(Cl)cc1 | 17.8µM | . | . | . | .
Cc1ccc(-c2cc(C(F)(F)F)n3nc(-c4ccc(Cl)cc4)cc3n2)cc1 | - | . | . | . | .
CCOc1ccc(CCNC(=O)Cn2ncc3c(=O)oc4ccc(C)cc4c32)cc1 | - | . | . | . | .
Oc1ccc(Cl)cc1C1C=C(c2ccc3c(c2)OCO3)NC(c2ccc(Cl)cc2)N1 (stereo not given) | - | . | . | . | .
COc1ccc(C(=O)N(C)Cc2ccccn2)cc1OC1CCN(C(C)C)CC1 | 28µM | . | . | - | -
COc1cc2c(cc1OC)CN(C(=S)Nc1cccc(Cl)c1C)CC2 | 31.6µM | . | - | - | -
CC(C)Cn1cc(C(=O)NCc2cccs2)c2c3ccccc3n(C)c2c1=O | 10µM | - | - | - | -
COc1ccc2oc(C(=O)OCC(=O)N(CCC#N)c3ccccc3)c(C)c2c1 | 32µM | . | . | - | -
O=C(NC12CC3CC(CC(C3)C1)C2)c1ccccc1O | 28.2µM | - | - | - | -
Cc1cc(C)c2oc(-c3ccc(NC(=O)c4cc(Br)ccc4Cl)cc3)nc2c1 | 20µM | . | . | . | .
Cc1cc(C)nc(N2CCCC(C(=O)NCCc3ccc(F)cc3)C2)n1 (stereo not given) | 11µM | - | - | - | -
O=c1[nH]c2ccccc2nc1-c1cccs1 | 14.1µM | - | - | - | -
COc1ccc(C2c3c(n(C)c4ccccc34)C(=O)N2CC(=O)Nc2cccc(Cl)c2)cc1 (stereo not given) | 16µM | . | . | . | .
CCOc1ccc2[nH]c3c(NCCO)ncnc3c2c1 | - | - | - | - | -
COCCn1nnnc1C(C(C)C)N(Cc1ccccc1)Cc1cc2cc(OC)ccc2[nH]c1=O (stereo not given) | - | - | - | - | -
SMILES | ClpP mod | Menin MLL FP TR | Menin MLL FP FL | p53 reactivator | CXXC DNA block
CCN(c1ccccc1)S(=O)(=O)c1cccc(C(=O)N2CCN(S(=O)(=O)c3ccccc3)CC2)c1 | 28µM | . | . | - | -
CCOc1ccc2[nH]c3c(N4CCC5(CC4)OCCO5)ncnc3c2c1 | 32µM | . | - | - | -
Cc1ccc(NC(=O)CN(C)C(=O)C(c2ccccc2)c2ccccc2)cc1 | - | . | . | - | .
CN1CC2=Cc3ccccc3OC23Oc2ccccc2C=C3C1 | 3.5µM | - | ? | ? | -
Cc1ccc(-c2nc3ccccc3o2)cc1NC(=S)NC(=O)c1cc2ccccc2o1 | 16µM | - | - | ? | -
Clc1ccc2[nH]c(-c3ccccc3)cc2c1 | 28µM | ? | - | ? | -
CCCCCCCCN1[C@@H](CC(C)=O)c2ccc(/C=C/C(C)=O)cc2S1(=O)=O | - | . | . | . | .
O=C(CSc1nnc(-c2cccnc2)n1CCN1CCCCC1)Nc1cccc(Cl)c1 | 16µM | - | - | - | -
COc1cc(CN(C(=O)COc2ccccc2)c2ccccn2)cc(OC)c1OC | - | . | . | . | .
O=[N+]([O-])c1cccc2[nH]cnc12 | - | . | . | . | .
COC(=O)c1cc2c(ccn2-c2ccc(F)cc2)n1CC(=O)C(C)(C)C | 25.1µM | - | - | - | -
